This excerpt belongs to a sample that is enriched for hits.
Tgondii IFNg = T. gondii growth inhibition under IFN-gamma; Toxoplasma gondii growth in IFN-gamma-treated host cells; hits give low values; activity change, negative = inhibition, % (concentration not given with the values); 3.8% of 69,000 active; AID 1259416; in the data active = activity change below about -70%, passing the limit was not always enough;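 note: host cells are HeLa cells infected with Toxoplasma gondii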
* hit, by the source's call; i = inactive; ! = not confirmed by another sample.

SMILES	Tgondii IFNg
CSc1ncc(C(=O)Nc2ccc(Oc3ccc4c(c3)OCO4)cc2)cn1	-102.9*
CCOc1ccc2nc(N3CCCN(Cc4cc(OC)c5c(c4)OCO5)CC3)nc(C)c2c1	-16.8
COC(=O)c1ccc(Cl)cc1NC(=O)c1c(-c2c(F)cccc2Cl)noc1C	-18.7
N#Cc1ccc(-c2ccc3c(c2)[C@H]2[C@H](CCN2C(=O)C2CCCCC2)[C@@H](CO)N3)cc1	-62.6
Cn1nc(C(F)(F)F)cc1C(=O)N1CCCC1c1ccccc1Cl (stereo unspecified)	-46.0
Cn1ncc(Br)c1-c1cccc(N)c1	-5.1
Cc1ccc2c(CN3CCN(Cc4nc(-c5ccccc5C)oc4C)CC3)cc(=O)oc2c1	8.3
COc1ccccc1N1CCN(C(=O)Nc2ccc(F)cc2)CC1	-21.9
CN1C(=O)c2cc(NC(=O)NCc3ccccc3)ccc2OC[C@@H]2O[C@H](CC(=O)NCC3CCCCC3)CC[C@@H]21	-87.0*
COc1ccc(-n2c(=O)c(C(=O)Nc3ccc(C)c(C)c3)c(O)c3cccnc32)cc1	71.1
COc1ccc(OCC(=O)N2CCC3(CC2)Nc2cc(C)ccc2-n2cccc23)cc1	30.8
O=C1CCCN1Cc1nnc2n1CCCN(Cc1ccco1)C2	6.4
COc1ccc(NC(=O)c2nnn(Cc3nc(-c4ccc(C)cc4)oc3C)c2C)cc1	-95.0*
COc1ccc(S(=O)(=O)N(C)C[C@H]2Oc3c(NC(=O)c4nc5ccccc5s4)cccc3C(=O)N([C@H](C)CO)C[C@@H]2C)cc1	-54.7
COc1ccccc1CNC(=O)c1cncc(NS(=O)(=O)c2ccc3c(c2)OCCO3)c1	-6.8
CCCCS(=O)(=O)N1C[C@H]2C[C@H](C(=O)Nc3ccccc3)[C@@H](C1)O2	-2.0
CCCCN(Cc1ccc(C(=O)NO)cc1)C(=O)Nc1ccccc1	-84.8*
COc1ccc(-c2ccccc2[C@@H]2[C@@H](C#N)N(C(=O)NC3CCCCC3)[C@H]2CO)cc1	6.4
O=C(NC(=O)c1csnn1)Nc1cc(C(F)(F)F)cc(C(F)(F)F)c1	-101.1*
COc1cccc(NC(=O)c2nc(Nc3ccc(C)cc3)c3ccccc3n2)c1	-88.1*
CCN1CCOCC2(CCCN(C(=O)c3ccc(-n4cccc4)cc3)C2)C1 (stereo unspecified)	18.3
O=C(c1cc2cccnc2n(Cc2ccc(Cl)cc2)c1=O)N1CCN(c2ccccc2)CC1	-3.9
CCOc1ccccc1NC(=O)CCNC1CCS(=O)(=O)C1 (stereo unspecified)	-17.7
Nc1ncccc1OCc1nc(CCc2ccccc2)no1	-29.5
CC(C)c1noc(-c2cc(=O)n(CC(=O)NCc3ccc(Cl)cc3)c3ccccc23)n1	-23.2
SMILES	Tgondii IFNg
O=C(NCCc1csc(-c2ccc(F)cc2)n1)c1ccccc1F	-69.7
COc1cccc(OC)c1C(=O)NCCc1csc(-c2ccc(Cl)cc2)n1	35.3
OCCCc1nncn1-c1ccc(Cl)cc1	2.8
CC(=O)N1CC2(CCN(C(=O)Cc3ccsc3)CC2)CC1C(=O)O (stereo unspecified)	8.4
Cc1onc(C(C)C)c1C(=O)NCCn1ncc(-c2cnccn2)c1-c1cccs1	-1.3
CCOc1ccc(-c2cc3c(=O)n(Cc4nc(-c5ccccc5)oc4C)ccn3n2)cc1Cl	209.4
CC(C)c1ccc(CN2CCC(CNC(=O)C3(N)CCC3)C2)cc1 (stereo unspecified)	-7.9
CN1CCC2(CC1)CN(C(=O)CN1CCc3ccccc3C1)CCCN2C	-1.6
CC1CCN(S(=O)(=O)c2ccc3c(c2)CCC(=O)N3CC(=O)NC2CCCCCCC2)CC1	1.1
Cc1ccc(C)c(-n2c(C)cn3c4c(=O)n(CCN5CCOCC5)c(=O)n(C)c4nc23)c1	-76.5*
COc1ccc(CCC(=O)N2CCC3(CC2)Nc2ccccc2-n2cccc23)cc1	-115.0*
C=CCOCc1cncc2c1CCN(S(=O)(=O)c1cn(C)cn1)C2	-40.6
Cc1ccc(NC(=O)CN2C(=O)CCc3cc(Br)ccc32)cc1F	17.7
CCc1ccc(S(=O)(=O)N2CCc3nc(CNC(=O)C4CCC4)n(C)c3C2)cc1	-46.5
COC(=O)c1sccc1N/N=C1\C(=O)c2sccc2N(C)S1(=O)=O	121.5
Cc1ccc(CN2CC[C@H]3CO[C@@H](CNC(=O)C4CC4)[C@@H]3C2)cc1	-45.4
Cc1nc(=O)n(CC(=O)NCc2cccc(N3CCCCC3)c2)c(C)c1C	-1.5
Cc1cc(C)n(-c2cccc(CN(C)C(=O)Cc3ccccc3O)c2)n1	-8.6
COc1ccc(CC(=O)N2CCc3ncnc(NC4CC4)c3CC2)cc1	-69.0
CCOC1COC2(CCN(C(=O)Cc3ccccn3)CC2)C1 (stereo unspecified)	203.6
Cc1[nH]nc(CCC(=O)N2CCCC3(CNC(=O)O3)C2)c1C (stereo unspecified)	-52.7
Oc1[nH]c2ccccc2c1N=Nc1ccccc1	195.1
Cc1ccc(N2CCOCC3(CCCN(C(=O)N(C)C)C3)C2)nn1 (stereo unspecified)	3.6
CCOc1cccc(C2c3[nH]c4ccccc4c3CCN2C(=O)c2cccc(Cl)c2)c1 (stereo unspecified)	-122.5*
Cc1ccc(-c2csc(NC(=O)c3ccccc3)n2)c(C)c1	49.3
SMILES	Tgondii IFNg
COC(=O)C1(Cc2ccccc2-c2c[nH]c3ccccc23)CCOCC1	8.0
O=C(c1ccoc1)N1CCOC2(CCCN(c3cnccn3)C2)C1 (stereo unspecified)	46.5
COc1ccc2cc1Oc1ccc(cc1)C[C@H]1c3cc(c(OC)cc3CCN1C)Oc1c(OC)c(OC)cc3c1[C@H](C2)N(C)CC3	-71.4*!
CCOc1ccc2oc(=O)cc(CN3CCN(Cc4nc(-c5cccc(Cl)c5)oc4C)CC3)c2c1	11.3
CC(C)N(C)Cc1noc2c1CN(Cc1nccn1C)CC2	4.4
CCOC(=O)CSC(=O)c1cccnc1Oc1ccccc1	17.3
Cc1ccc(-c2nnn(CC(=O)Nc3ccc(N4CCCS4(=O)=O)cc3)n2)cc1	4.8
CC1=C(C(=O)NC2CCN(Cc3ccccc3)CC2)C2(CCCCC2)OC1=O	-15.4
Clc1nc2ccccc2c2[nH]c3ccccc3c12	-95.2*
CCOc1ccc2c(c1)C(c1ccc(F)cc1)=NNC(c1ccc(Cl)cc1)=N2	-34.5
CCOC(=O)c1cccnc1-c1cccc(C(=O)O)c1	10.4
CCOc1ccccc1NC(=O)c1nnn(Cc2nc(-c3ccc(OC(C)C)cc3)oc2C)c1C	32.8
CN(C)c1cncc(-c2cccc(-n3cccn3)c2)n1	190.4
CN1C(C)(C)CC(Nc2nc(-c3ccccn3)nc3c2CCNC3)CC1(C)C	-4.1
CC(C)(C)CN1CC2(CCN(C(=O)Cc3ccc(Cl)cc3)C2)C1	3.4
Cc1ccc(S(=O)(=O)Nc2ccc3c(c2)CCC(=O)N3CC(C)C)cc1	31.4
Cc1cc(-c2ccccc2)nc2oc3c(c12)NC(=O)CN(c1cccc(Cl)c1)C3=O	-47.7
COCCN(Cc1cnn(C)c1)C(=O)c1ccc(C(C)(C)C)cc1	26.2
CCOC(=O)c1nc(N(Cc2cccs2)C2CCCC2)c2ccccc2n1	-75.7*
Cc1oc(C2CCN(C(=O)Nc3ccc(Cl)cc3)CC2)nc1C(=O)N1CCCC1	-20.6
CC(C)[C@H](C(=O)Nc1ccc(C(=O)NO)cc1)c1ccccc1	-82.8*
CN(c1ncccc1CNc1nc(Nc2ccc3c(c2)CC(=O)N3)ncc1C(F)(F)F)S(C)(=O)=O	-80.1*
CCOC(=O)C1CCN(C(=O)c2ccc(-c3csc(CC)n3)cc2)CC1	215.4
COc1ccc(-c2nc3c(s2)CN(S(=O)(=O)c2cccc(F)c2)CC3)cc1	-4.5
Cc1ccc2c(c1)NC1(CCN(S(=O)(=O)c3ccc(NC(=O)CC(C)C)cc3)CC1)c1cccn1-2	26.3
CCc1nc2ccccc2n1C1CCN(C(=O)c2cc3ccc(N(C)C)cc3[nH]2)CC1	8.2
